Records with an inconclusive call do not appear. Where a call stands in place of a potency, no number is given. Calls of active or inactive are those of the source. Calls come from the whole dose curve; as a rule, active = well fitted cell-killing curve with a large enough effect; inconclusive = small, poorly fitted or top-dose-only effect; inactive = flat fitted curve, though single readings scatter.

From PubChem BioAssay (NCATS) come the findings set out here.

A short description of the experiment: Cell Viability - H-4-II-E (AID 543). Note: nearly all actives have a fitted effect of over 35% in size. The settings on record: H-4-II-E rat hepatoma viability; series mostly up to 92.2 µM. The text has this: NIH Chemical Genomics Center [NCGC]
NIH Molecular Libraries Screening Centers Network [MLSCN]
National Institutes of Environmental Health Sciences [NIEHS]
National Toxicology Program [NTP]
We have developed a 1536-well cell-based assay for quantitative high throughput screening (qHTS) against a number of cell lines to determine in vitro cytotoxicity of small molecules. This particular assay uses the H-4-II-E cell line which is derived from rat hepatoma.
NCGC Assay Protocol Summary:
The CellTiter-Glo luminescent cell viability assay (Promega) is a homogeneous method to measure the number of viable cells in culture. The end point readout of this assay is based on quantitation of intracellular ATP, an indicator of metabolic activity, using the luciferase reaction. Luciferase catalyzes the oxidation of beetle Luciferin to oxyluciferin and light in the presence of ATP. The luminescent signal is proportional to amount of ATP present.
Using the CellTiter-Glo luminescent cell viability assay, the amount of cellular ATP was measured in the H-4-II-E cell line with complete culture medium following compound treatment for 40 hours. The assay was performed in opaque white Kalypsys 1536-well plates. In the screen, tamoxifen and doxorubicin were used as positive controls. Library compounds were measured for their ability to cause acute toxicity in the cell line, as reflected by a decrease in intracellular ATP levels, in a concentration-dependent manner. […] AC50 values were determined from concentration-response data modeled with the standard Hill equation.
qHTS protocol fo CellTiter Glo H-4-II-E cellular assay
[Step] [Parameter] [Value] [Description]
1. Reagent; 5 uL; 1500 H-4-II-E cells/well
2. Time; 5 hr; 37 °C incubation
4. Controls; 23 nL; Tamoxifen 0.34 uM to 100 uM & Doxorubicin 0.02 nM to 100 uM
5. Time; 40 hr; 37 °C incubation
6. Reagent; 5 uL; CellTiter Glo reagent
7. Time; 20 min; Room Temperature
8. Detection; Luminescence; Viewlux plate reader
Keywords: cell viability, cytotoxicity, H-4-II-E cell line, luminescence, NTPHTS, NTPHTS_NCGC, NIEHS, EPA, DSSTox, MLSMR, MLSCN, NIH Roadmap, qHTS, NCGC
As for `Cc1cccc(C)c1O`, the Potency result was “inactive”.
Under `COc1cccc2sc(N)nc12` stands “inactive”; under `BrC(Br)C(Br)Br`, “inactive”; under `CC1(N)CCC(C(C)(C)N)CC1` (stereo not given), “inactive”.
`C=C(C)C(N)=O`: the Potency result is “inactive”.
Under `O=P(O)(OCc1ccccc1)OCc1ccccc1` stands “inactive”; under `Cc1ccc(C(=O)O)cc1`, “inactive”; under `CCOc1ccc(NC(C)=O)cc1N`, “inactive”.
With `CCNc1ccccc1` the entry was “inactive”; with `O=C(O)c1cccc(Cl)c1Cl`, “inactive”; with `C=C(C)C(=O)OCC(C)O` (stereo not given), “inactive”.
As to `O=[N+]([O-])c1ccc2nc[nH]c2c1`, the Potency result was “inactive”.
As to `CCCCCCC(=O)O`, the Potency result was “inactive”.
On to `CN(C)c1cccc(O)c1`, for which the Potency entry was “inactive”.
Under `O=C(O)CNC(=O)c1ccc([N+](=O)[O-])cc1` stands “inactive”.
Under `CSCCC=O` stands “inactive”; under `Nc1cccc(C(F)(F)F)c1`, “inactive”.
Under `C=CCCCCCCC=C` stands “inactive”; under `NC(=O)CCCCC(N)=O`, “inactive”; under `O=Cc1ccccc1Cl`, “inactive”.
Take `c1ccc2n[nH]nc2c1`: the Potency entry was “inactive”.
Under `COc1ccc(N)c(OC)c1` stands “inactive”; under `CCCCCCCCC/C=C/CC1CC(=O)OC1=O` (stereo not given), “inactive”.
Consider `CC(=O)CC(C)C`, for which the Potency entry was “inactive”.
Turning to `CCCCCCCN`, the Potency result was “inactive”.
Consider `CCOc1ccccc1N`, for which the Potency entry was “inactive”.
Under `CCC=O` stands “inactive”.
Under `FB(F)F` stands “inactive”; under `Cc1cc(C(=O)O)ccc1[N+](=O)[O-]`, “inactive”.
In the case of `Cc1nc2ccc(Cl)cc2[nH]1`, the Potency result is “inactive”.
Under `C=Cc1ccc(C=C)cc1` stands “inactive”; under `CCCCC(CC)COCC1CO1` (stereo not given), “inactive”; under `CCOC(C)(C)C`, “inactive”.
Under `c1ccsc1` stands “inactive”.
Under `COc1cccc(N)c1` stands “inactive”; under `CC=C(Cl)Cl`, “inactive”; under `Cc1cc(C)cc([N+](=O)[O-])c1`, “inactive”.
With `Cc1ccc2ccccc2c1[N+](=O)[O-]`, the Potency result was “inactive”.
With `O=C(O)c1ccc(CO)o1` the entry was “inactive”; with `O=C1OC(=O)c2c(Br)c(Br)c(Br)c(Br)c21`, “inactive”.
